Results on 30 compounds are retold here after PubChem BioAssay (NCATS).

Results filed as inconclusive are left out. Values without a mark were called inactive. Active and inactive are the calls of the source. Unless noted, calls follow the shape of the full dose curve.

Assay [1] is described as follows: qHTS for Inhibitors of the Functional Ribonucleoprotein Complex (vRNP) of Lassa (LASV) Arenavirus: LASV Primary Screen - GLuc reporter signal (AID 1347082; calls by dose curve; tested in HEK293 reporter line; also: nearly all actives have a fitted effect of over 60% in size; as to activity change, negative = inhibition: series mostly up to about 57 µM). A general note: Quantitative high-throughput screening tests each substance at several concentrations.
Assay [2] can be described thus: qHTS for Inhibitors of the Functional Ribonucleoprotein Complex (vRNP) of Lassa (LASV) Arenavirus: Viability assay - alamar blue signal for LASV Primary Screen (AID 1347083; calls by dose curve; tested in HEK293 reporter line; also: nearly all actives have a fitted effect of over 80% in size; as to activity change, negative = reduced viability: series mostly up to about 57 µM).
The nature of assay [3]: qHTS for Inhibitors of the Functional Ribonucleoprotein Complex (vRNP) of Lymphocytic Choriomeningitis Arenaviruses (LCMV): Viability assay - alamar blue signal for LCMV Primary Screen (AID 1347085; calls by dose curve; tested in HEK293 reporter line; also: nearly all actives have a fitted effect of over 80% in size; as to activity change, negative = lower viability: series mostly up to about 57 µM).
For assay [4], the target named is Nucleoprotein (Lymphocytic choriomeningitis virus (strain Armstrong)) (UniProt P09992). Briefly: qHTS for Inhibitors of the Functional Ribonucleoprotein Complex (vRNP) of Lymphocytic Choriomeningitis Arenaviruses (LCMV): LCMV Primary Screen - GLuc reporter signal (AID 1347086). Also: nearly all actives have a fitted effect of over 70% in size. As to activity change, negative = inhibition: series mostly up to about 57 µM.
Nucleoprotein (Lymphocytic choriomeningitis virus (strain Armstrong)), sequence (P09992 whole entry, looked up): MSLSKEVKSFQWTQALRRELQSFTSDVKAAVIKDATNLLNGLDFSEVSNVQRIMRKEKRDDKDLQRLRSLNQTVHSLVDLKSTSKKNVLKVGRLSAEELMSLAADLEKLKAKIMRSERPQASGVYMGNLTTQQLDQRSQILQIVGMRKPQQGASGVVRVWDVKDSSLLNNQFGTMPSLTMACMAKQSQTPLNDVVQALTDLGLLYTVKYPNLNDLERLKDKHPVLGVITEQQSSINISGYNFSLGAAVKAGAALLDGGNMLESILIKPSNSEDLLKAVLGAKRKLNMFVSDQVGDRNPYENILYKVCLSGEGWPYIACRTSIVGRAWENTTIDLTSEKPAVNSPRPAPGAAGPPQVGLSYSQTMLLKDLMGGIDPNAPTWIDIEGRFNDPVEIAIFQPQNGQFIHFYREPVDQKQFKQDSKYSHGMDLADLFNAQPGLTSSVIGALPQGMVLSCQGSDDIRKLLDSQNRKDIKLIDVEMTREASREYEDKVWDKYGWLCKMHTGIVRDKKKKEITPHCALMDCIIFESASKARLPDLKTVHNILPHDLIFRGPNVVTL
% is scaled to controls: 0 for no effect and ±100 for the full control effect; potency is read from the fitted curve at half-maximal effect.

For the compound `COC(=O)CC1[C@@]2(C)C[C@]34OC5(C)OC6(C7CC(=O)OC(c8ccoc8)[C@]7(C)CCC6(O5)[C@]13C)C(OC(C)=O)[C@]4(OC(C)=O)C2OC(C)=O` (stereo not given in full), the Potency result in assay [1], in assay [2], in assay [3] and in assay [4] was “inactive” each time.

Consider `Cc1cnnc2ccccc12`, for which the Potency entry in assay [1], in assay [2], in assay [3] and in assay [4] was “inactive” throughout.

With `COc1cc2c(cc1OC)C1Cc3ccc(OC)c(OC)c3C[N+]1([O-])CC2` (stereo not given), the Potency result in assay [1], in assay [2], in assay [3] and in assay [4] was “inactive” throughout.

On to `[3H]C([3H])([3H])C(O)(CCC[C@@H](C)C1CC[C@H]2/C(=C/C=C3/C[C@@H](O)CCC3=C)CCC[C@]12C)C([3H])([3H])[3H]` (stereo not given in full), for which the Potency entry in assay [1], in assay [2], in assay [3] and in assay [4] was “inactive” in each case.

Consider `Cc1c(-c2cccc3c(CCCOc4cccc5ccccc45)c(C(=O)O)n(Cc4cccnc4)c23)c(COc2ccc(N3CCN([S+](=O)([O-])N(C)C)CC3)cc2)nn1C`, for which the Potency entry in assay [1], in assay [2], in assay [3] and in assay [4] was “inactive” throughout.

On to `COc1c2c(c(C)c3c1C(=O)OC3)O[C@@]1(C)CC[C@@]3(O)C(C)(C)OC(=O)CC[C@]3(C)[C@H]1C2`, for which the Potency result in assay [1], in assay [2], in assay [3] and in assay [4] was “inactive” in each case.

In the case of `COc1cc2c(cc1OC)[C@H]1C(=O)c3ccc4c(c3O[C@H]1CO2)C[C@@H](C(C)(C)O)O4`, the Potency result in assay [1], in assay [2], in assay [3] and in assay [4] was “inactive” in each case.

In the case of `CCN1C[C@]2(C)CCC(OC)[C@@]34C5C[C@@H]6CC[C@@](O)(C5C(=O)O6)[C@@H](C(O)C23)[C@@H]14` (stereo not given in full), the Potency entry in assay [1], in assay [2], in assay [3] and in assay [4] was “inactive” each time.

Turning to `CC1(C)C[C@H]2C3=CCC4[C@@]5(C)CC[C@H](O)C(C)(C)C5CC[C@@]4(C)[C@]3(C)[C@@H](O)[C@@H](O)[C@@]2(CO)[C@@H](O)[C@@H]1O` (stereo not given in full), the Potency entry in assay [1], in assay [2], in assay [3] and in assay [4] was “inactive” each time.

Take `C[C@]12CC[C@@H](O)CC1=CC(=O)C1C2CC[C@]2(C)C(=O)[C@H](O)CC12` (stereo not given in full): the Potency result in assay [1], in assay [2], in assay [3] and in assay [4] was “inactive” throughout.

For the compound `COc1cc(O)c2c(=O)c3c(OC)c(O)ccc3oc2c1`, the Potency entry in assay [1], in assay [2], in assay [3] and in assay [4] was “inactive” in each case.

In the case of `CC(=NNC(=S)N1CCC1)c1ccccn1`, the Potency in assay [1] is 0.0273 µM (active); in assay [2] it was 0.0432 µM (active); in assay [3], 0.0385 µM (active); in assay [4], 0.0243 µM (active).

As for `Nc1nc2c(ncn2[C@@H]2O[C@H](COP(=O)(O)OP(=O)(O)O)[C@@H](O)[C@H]2O)c(=O)[nH]1`, the Potency result in assay [1], in assay [2], in assay [3] and in assay [4] was “inactive” in each case.

Take `C[C@]12CCC(=O)C=C1[C@@H]1CC1[C@H]1[C@H]3[C@@H]4C[C@H]4[C@@]4(CCC(=O)O4)[C@@]3(C)CC[C@H]12` (stereo not given in full): the Potency entry in assay [1], in assay [2], in assay [3] and in assay [4] was “inactive” each time.

For `CCCCCC(=O)OCC`, the Potency result in assay [1], in assay [2], in assay [3] and in assay [4] was “inactive” each time.

With `O=C1c2c(O)cc(O)cc2O[C@H](c2cc(O)c(O)c(O)c2)[C@H]1O`, the Potency entry in assay [1], in assay [2], in assay [3] and in assay [4] was “inactive” throughout.

With `CC(C)(C)c1ccccc1`, the Potency result in assay [1], in assay [2], in assay [3] and in assay [4] was “inactive” throughout.

As to `C[C@]12O[C@H](C[C@@]1(O)C(=O)O)n1c3ccccc3c3c4c(c5c6ccccc6n2c5c31)CNC4=O`, the activity change, negative = inhibition was -19.8% [at 5.82 µM] in assay [1] and 25.9% [at 5.82 µM] in assay [4]. In assay [2], the activity change, negative = reduced viability was -37.8% [at 5.82 µM]. Moreover, the activity change, negative = lower viability in assay [3] is 6.16% [at 5.82 µM].

As for `COc1ccc([C@H]2c3cc(OC)c(OC)cc3C[C@@H](C)[C@@H]2C)cc1OC`, the Potency result in assay [1], in assay [2], in assay [3] and in assay [4] was “inactive” in each case.

`C=CC(C)(CCC=C(C)C)OC(=O)CC(C)C` (stereo not given): the Potency result in assay [1], in assay [2], in assay [3] and in assay [4] was “inactive” in each case.

On to `CO[C@H]1/C=C\O[C@@]2(C)Oc3c(C)c(O)c4c(O)c(c5c(nc6cc(C)ccn65)c4c3C2=O)NC(=O)C(C)=CC=C[C@H](C)[C@H](O)[C@@H](C)[C@@H](O)[C@@H](C)[C@H](OC(C)=O)[C@H]1C`, for which the Potency entry in assay [1], in assay [2], in assay [3] and in assay [4] was “inactive” throughout.

Consider `CC1=C[C@H]2[C@]3(O)C(C=C(CO)C[C@]2(O)C1=O)[C@@H]1C(C)(C)[C@]1(O)[C@H](O)[C@H]3C` (stereo not given in full), for which the Potency result in assay [1], in assay [2], in assay [3] and in assay [4] was “inactive” throughout.

As to `COC(=O)C1(Cc2ccc(O)cc2)OC(=O)C(O)=C1c1ccc(O)cc1` (stereo not given), the Potency result in assay [1], in assay [2], in assay [3] and in assay [4] was “inactive” throughout.

For `CC(=O)O[C@@H]1CC2C(C)(C)C(=O)C=C[C@]2(C)C2CC[C@]3(C)C(=CC[C@H]3C3CO[C@@H](C(C)(C)O)[C@H](O)C3)[C@@]21C` (stereo not given in full), the Potency entry in assay [1], in assay [2], in assay [3] and in assay [4] was “inactive” in each case.

Regarding `CC(=O)OC[C@@]12C(=O)[C@@H](O)[C@@H](C)[C@]3(C[C@@H](c4ccoc4)O[C@@H]3OC(C)=O)[C@H]1CCC[C@]21CO1`, the Potency entry in assay [1], in assay [2], in assay [3] and in assay [4] was “inactive” throughout.

Take `CCCCC/C=C\C[C@@H]1O[C@H]1/C=C/C(O)C/C=C\CCCC(=O)O` (stereo not given in full): the activity change, negative = inhibition in assay [1] is -3.16% [at 0.757 µM]; in assay [4], 7.04% [at 0.757 µM]. The activity change, negative = reduced viability in assay [2] was 11.9% [at 0.757 µM]. For the same compound, the activity change, negative = lower viability in assay [3] is 4.17% [at 0.757 µM].

For the compound `COc1ccc2c(=O)cc(-c3ccccc3)n(C)c2c1`, the Potency entry in assay [1], in assay [2], in assay [3] and in assay [4] was “inactive” in each case.

Consider `C=Cc1cc(OC)c2c(c1)c(=O)oc1c2cc(OC)c2c(O)ccc(C3OC(C)C(O)C(C)(O)C3O)c21` (stereo not given), for which the Potency entry in assay [1], in assay [2], in assay [3] and in assay [4] was “inactive” in each case.

For the compound `Cc1cnccn1`, the Potency entry in assay [1], in assay [2], in assay [3] and in assay [4] was “inactive” throughout.

With `C[C@H]1O[C@@H](O[C@H]2CC[C@@]3(C)C(CC[C@]4(C)C3C=C[C@]35OC[C@@]6(CCC(C)(C)C[C@H]63)[C@@H](O)C[C@]54C)[C@]2(C)CO)[C@H](O)[C@@H](O[C@@H]2O[C@H](CO)[C@@H](O)[C@H](O)[C@H]2O)[C@H]1O` (stereo not given in full), the Potency result in assay [1], in assay [2], in assay [3] and in assay [4] was “inactive” each time.
